“And” between values parts separate entries of the source, which are not always exact repeats. Equal entries are not always repeated. Records with an inconclusive call do not appear. Where a call stands in place of a potency, no number is given. Where a structure was tested more than once in an assay, its records may differ in their call. The source made the active and inactive calls. Calls come from the whole dose curve; as a rule, active = well fitted activation curve with a large enough effect in the repeat runs; inconclusive = weak or mixed curves; inactive = flat fitted curve, though single readings scatter.
Potency is the fitted concentration of half-maximal effect.

The nature of this experiment: A CellTox Green Cytotoxicity Assay to monitor cytotoxicity in HepG2 cells - 24 hour (AID 1224878). Note: nearly all actives have a fitted effect of over 45% in size. Conditions: CellTox Green fluorescence; series mostly up to 76.8 µM. The text has this: National Center for Advancing Translational Sciences [NCATS]
NIH Chemical Genomics Center [NCGC]
U.S. Environmental Protection Agency [EPA]
National Institutes of Environmental Health Sciences [NIEHS]
National Toxicology Program [NTP]
Cell-based models are critical for drug discovery. Determining the natural cytotoxic effects resulting from test compounds is an essential research activity. A CellTox Green Cytotoxicity Assay to monitor cytotoxicity in real time of continues cell culture during 40 hours of the compound treatment was used to screen Tox21 10K library compounds in HepG2 cells. CellTox Green Cytotoxicity Assay is a nonlytic, homogeneous, biofluorescent method to measure cytotoxicity in cell culture after experimental manipulation. The assay system uses a proprietary asymmetric cyanine dye that is excluded from viable cells but preferentially stains the dead cell's DNA. […] Viable cells produce no appreciable increases in fluorescence. Therefore, the fluorescence signal produced by the binding interaction with dead cell DNA is proportional to cytotoxicity.
The mixture of HepG2 cell suspension and reagents were dispensed at 600cells/6 ul/well in 1536-well tissue culture treated black solid bottom plates using a Multidrop dispenser. After the assay plates were incubated at a 37 C/5% CO2 incubator for 5 hours, 23 nL of compounds dissolved in DMSO, positive and negative controls was transferred to the assay plate by a pintool work station. The plates were incubated at 37 C for 40 hours. The fluorescence intensity were measured at 0h, 8h, 16h, 24h, 32h and 40h time points using ViewLux plate reader during compound treatment.
As to `CC[n+]1c(-c2ccccc2)c2cc(N)ccc2c2ccc(N)cc21`, the Potency result was “inactive”. The entry for `O=NN1CCOCC1` is “inactive”; for `CCOS(=O)(=O)OCC` it is “inactive”.

`CCCCCCCC[N+](C)(CCCCCCCC)CCCCCCCC`: the Potency is 9.75 µM (active) and 19.5 µM (active) and 15.5 µM (active). The entry for `ClC(Cl)=C(Cl)C(Cl)=C(Cl)Cl` is “inactive”; for `N#Cc1c(Cl)c(Cl)c(Cl)c(C#N)c1Cl` it is 24.1 µM (active) and 3.09 µM (active); for `O=[N+]([O-])c1ccc(Nc2ccccc2)cc1` it is “inactive”. The entry for `CC(C)(c1ccc(OCC2CO2)cc1)c1ccc(OCC2CO2)cc1` (stereo not given) is “inactive”. The entry for `CC(C)(O)C(=O)Nc1ccc([N+](=O)[O-])c(C(F)(F)F)c1` is “inactive”; for `CC(C)(c1ccccc1)c1ccc(O)c(C(C)(C)c2ccccc2)c1` it is 48.5 µM (active) and 43.6 µM (active). On to `Cn1c(-c2ccccc2)cc(-c2ccccc2)[n+]1C`, for which the Potency entry is “inactive”. The entry for `CC1(C)C(C(=O)OC(C#N)c2cccc(Oc3ccccc3)c2)C1(C)C` (stereo not given) is “inactive”. The entry for `C[C@]12CC[C@H]3[C@@H](CCC4=CC(=O)CC[C@@H]43)[C@@H]1CC[C@@H]2O` is “inactive”; for `CN(C)c1nc(=O)n(C2CCCCC2)c(=O)n1C` it is “inactive”; for `COc1ccc(C=O)cc1OC` it is “inactive”.

In the case of `Cc1cc(Cl)ccc1N=CN(C)C`, the Potency result is “inactive”. To `CC(C)=CC1C(C(=O)OCN2C(=O)C3=C(CCCC3)C2=O)C1(C)C` (stereo not given) belongs “inactive”. The entry for `CCOP(=S)(OCC)OP(=S)(OCC)OCC` is “inactive”; for `N#CC(c1ccccc1)c1ccccc1` it is “inactive”; for `C=CC(Cl)CCl` (stereo not given) it is “inactive”. As for `OCCOCCO`, the Potency entry was “inactive”.

With `Oc1ccc(Cl)cc1Cc1ccccc1`, the Potency entry was “inactive and 15.7 µM (active)”. `[Cl-].[Cl-].[Cl-].[Fe+3]`: the Potency result is “inactive”. The entry for `COC(=O)Nc1nc2ccccc2[nH]1` is “inactive”; for `ClC(Cl)(Cl)Br` it is “inactive”; for `N#CCCCCC#N` it is “inactive”. As for `Brc1ccc(Br)cc1`, the Potency result is “inactive”. With `CC(C)Nc1nc(Cl)nc(NC(C)C)n1`, the Potency entry was “inactive”.

Take `ClCC(Cl)CCl`: the Potency entry was “inactive”. To `Clc1ccc(C(Cl)(Cl)Cl)cc1` belongs “inactive”.

Turning to `CCC(=O)Nc1ccc(Cl)c(Cl)c1`, the Potency entry was “inactive”.

On to `c1ccc2c(c1)Nc1ccccc1S2`, for which the Potency result was “inactive”. The entry for `CCOP(=O)(O)OCC` (tested in a mixture with another compound) is “inactive and 43.3 µM (active)”; for `CC1(C)Cc2cccc(O)c2O1` it is “inactive”. Take `Nc1ccc([N+](=O)[O-])cc1N`: the Potency entry was “inactive”. To `CCCCCCCCCC(CC)c1ccc(S(=O)(=O)O)cc1` (stereo not given) belongs 54.9 µM (active) and 21.3 µM (active) and 38.9 µM (active); to `Nc1ccc2ccccc2c1`, “inactive”. With `COP(=S)(OC)Oc1ccc(Sc2ccc(OP(=S)(OC)OC)cc2)cc1`, the Potency result was “inactive”. The figure for `C=CC(=O)OCC(CC)(COC(=O)C=C)COC(=O)C=C` is 14.2 µM (active); for `OC(c1ccc(Cl)cc1)(c1cncnc1)c1ccccc1Cl` (stereo not given) it is 25 µM (active) and inactive.

The record behind these values is PubChem BioAssay (Tox21).
